Results: PubChem BioAssay (NCATS)
Where “and” joins values, the source holds several entries; their conditions need not be identical. Equal entries are not always repeated. Inconclusive results are not listed. Calls of active or inactive are those of the source. Unless noted, calls come from the whole dose curve; as a rule, active = well fitted curve in the direction sought with a large enough effect; inconclusive = small, poorly fitted or top-dose-only effect, or another doubt; inactive = no such curve, though single readings can be large; an effect the other way counts as inactive or inconclusive.

Test system: not listed separately
Assay: qHTS assay for small molecule activators of the p53 signaling pathway (AID 651743; active = well fitted activation curve with a large enough effect in the signal ratio, not every such curve was filed as active; the % refers to the signal ratio; note: potency is the fitted concentration of half-maximal effect; for activation: % of control where 0% means no effect)
Conditions: HCT-116 p53RE-bla, beta-lactamase FRET ratio, 16 h; activation: active compounds read high
Procedure, shortened: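 Following 16 hours of compound exposure at 37 C, HCT-116 cells bearing the p53RE-bla reporter were loaded with LiveBLAzer B/G FRET substrate for 2 hours at room temperature and fluorescence intensity was recorded.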

Compound | activation | Potency
CCOP(=S)(OCC)Oc1ccc2c(C)c(Cl)c(=O)oc2c1 | -4.7% (inactive) | –
C[C@]12CCC(=O)C=C1CC[C@@H]1[C@@H]2CC[C@@]2(C)[C@H]1CC[C@]2(C)O | 5.56% (inactive) | –
O=C(O)CCCc1ccc(N(CCCl)CCCl)cc1 | – | 22.4 µM (active) and 35.5 µM (active)
C[C@]12CCC(=O)C=C1CC[C@@H]1[C@@H]2CC[C@]2(C)C(=O)CC[C@@H]12 | -1.07% (inactive) and 0.979% (inactive) | –
Nc1ccccc1C(=O)O | -0.0398% (inactive) | –
Oc1ccc(Cl)cc1 | -2.59% (inactive) | –
O=C1c2ccccc2C(=O)c2ccccc21 | 3.87% (inactive) | –
COP(=S)(OC)SCN1C(=O)c2ccccc2C1=O | 6.79% (inactive) | –
CC1(C)C(C=C(Cl)Cl)C1C(=O)OC(C#N)c1cccc(Oc2ccccc2)c1 (centres undefined) | -1.45% (inactive) | –

Test system: not listed separately
Assay: qHTS assay for small molecule activators of the nuclear factor-kappa B (NF-kB) signaling pathway (AID 651749; active = well fitted activation curve with a large enough effect in the signal ratio; the % refers to the signal ratio; note: % of control where 0% means no effect)
Conditions: NF-kB-bla ME-180 cells, beta-lactamase FRET ratio, 16 h; active compounds read high
Procedure, shortened: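 In this qHTS format, compounds acting as activators increase NF-kB-driven beta-lactamase in ME-180 cells, measured as disrupted FRET after 16 hr exposure at 37C and 5% CO2.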

Compound | activation
O=C(O)CCCc1ccc(N(CCCl)CCCl)cc1 | 0.602% (inactive) and -1.35% (inactive)
Nc1ccccc1C(=O)O | 1.57% (inactive)
Oc1ccc(Cl)cc1 | -0.964% (inactive)
O=C1c2ccccc2C(=O)c2ccccc21 | -2.5% (inactive)
COP(=S)(OC)SCN1C(=O)c2ccccc2C1=O | -2.37% (inactive)
CC1(C)C(C=C(Cl)Cl)C1C(=O)OC(C#N)c1cccc(Oc2ccccc2)c1 (centres undefined) | 1.83% (inactive)

Target: Tumor necrosis factor (Homo sapiens) (UniProt P01375)
Sequence (P01375 whole entry, looked up): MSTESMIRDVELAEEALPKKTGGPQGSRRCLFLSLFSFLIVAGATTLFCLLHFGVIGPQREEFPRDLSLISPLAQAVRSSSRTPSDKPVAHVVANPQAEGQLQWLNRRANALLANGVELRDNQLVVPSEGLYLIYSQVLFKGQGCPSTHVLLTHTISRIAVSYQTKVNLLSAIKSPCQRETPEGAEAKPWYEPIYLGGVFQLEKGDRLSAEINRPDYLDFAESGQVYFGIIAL
Assay: qHTS assay to identify small molecules that stimulate Tumor Necrosis Factor-alpha (TNF-alpha) secretion (AID 651757; active = well fitted curve in the direction sought with a large enough effect in the signal ratio; the % refers to the signal ratio; note: 0% is about no effect)
Conditions: Human cells, HTRF 665/615 ratio; series mostly up to 92.2 µM
Procedure, shortened: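 Human monocytic THP-1 cells are plated, treated with compound and held at 37 C for 17 hrs. Labeled anti-TNF-alpha antibody mixture is then added; after 3 hr at room temperature, TR-FRET signal reports secreted TNF-alpha.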

Compound | outcome
C[C@]12CCC(=O)C=C1CC[C@@H]1[C@@H]2CC[C@@]2(C)[C@H]1CC[C@]2(C)O | inactive
C[C@]12CCC(=O)C=C1CC[C@@H]1[C@@H]2CC[C@]2(C)C(=O)CC[C@@H]12 | inactive
Nc1ccccc1C(=O)O | inactive
Oc1ccc(Cl)cc1 | inactive

Test system: not listed separately
Assay: qHTS assay for environmental chemicals that activate the Aryl hydrocarbon Receptor (AhR) signaling pathway (AID 651777); note: % of control where 0% means no effect; nearly all actives have a fitted effect of over 15% in size
Conditions: 1A2-DRE human hepatoma cells, luciferase, 24 h; active compounds read high
Procedure, shortened: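 Induction of CYP1A2 transcription through AhR is detected by luciferase in 1A2-DRE hepatoma cells. Compounds or DMSO act for 24 hr at 37 C before a 30 min One-Glo step at room temperature.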

Compound | activation
C[C@]12CCC(=O)C=C1CC[C@@H]1[C@@H]2CC[C@@]2(C)[C@H]1CC[C@]2(C)O | -0.473% (inactive)
O=C(O)CCCc1ccc(N(CCCl)CCCl)cc1 | -0.459% (inactive) and 0.835% (inactive)
C[C@]12CCC(=O)C=C1CC[C@@H]1[C@@H]2CC[C@]2(C)C(=O)CC[C@@H]12 | 2.9% (inactive) and -2.01% (inactive)
Nc1ccccc1C(=O)O | 3.23% (inactive)
Oc1ccc(Cl)cc1 | 0.502% (inactive)
O=C1c2ccccc2C(=O)c2ccccc21 | 2.59% (inactive)
COP(=S)(OC)SCN1C(=O)c2ccccc2C1=O | -1.4% (inactive)
CC1(C)C(C=C(Cl)Cl)C1C(=O)OC(C#N)c1cccc(Oc2ccccc2)c1 (centres undefined) | 3.99% (inactive)

Target: Peroxisome proliferator-activated receptor alpha (Homo sapiens) (UniProt Q07869)
Sequence (Q07869 whole entry, looked up): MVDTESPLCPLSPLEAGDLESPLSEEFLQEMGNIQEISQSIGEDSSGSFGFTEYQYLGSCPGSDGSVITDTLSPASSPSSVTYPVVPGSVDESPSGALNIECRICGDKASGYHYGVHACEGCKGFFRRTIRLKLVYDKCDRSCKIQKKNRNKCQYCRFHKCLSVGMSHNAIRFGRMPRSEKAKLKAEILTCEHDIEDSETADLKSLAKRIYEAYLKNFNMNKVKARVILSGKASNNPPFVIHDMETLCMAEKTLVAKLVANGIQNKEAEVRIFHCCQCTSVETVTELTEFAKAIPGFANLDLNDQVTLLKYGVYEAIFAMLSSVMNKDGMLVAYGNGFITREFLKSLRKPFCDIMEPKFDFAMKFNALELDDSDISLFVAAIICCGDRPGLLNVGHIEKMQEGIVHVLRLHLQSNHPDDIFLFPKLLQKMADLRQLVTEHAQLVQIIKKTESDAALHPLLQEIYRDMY
Assay: qHTS assay for small molecule agonists of the peroxisome proliferator-activated receptor alpha (PPARalpha) signaling pathway (AID 651778); note: % of control where 0% means no effect
Conditions: PathHunter PPARalpha complementation, chemiluminescence, 6 h; active compounds read high
Procedure, shortened: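 Enzyme-fragment complementation assay in which ligand-bound PPARalpha translocates and forms an active enzyme that generates chemiluminescence. Cells were plated overnight, exposed to compound for 6 hr at 37 C, and then given detection reagent for 60 min at room temperature.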

Compound | max response
CCOP(=S)(OCC)Oc1ccc2c(C)c(Cl)c(=O)oc2c1 | -4.26% (inactive)
C[C@]12CCC(=O)C=C1CC[C@@H]1[C@@H]2CC[C@@]2(C)[C@H]1CC[C@]2(C)O | 7.27% (inactive)
O=C(O)CCCc1ccc(N(CCCl)CCCl)cc1 | 0.105% (inactive) and -1.89% (inactive)
C[C@]12CCC(=O)C=C1CC[C@@H]1[C@@H]2CC[C@]2(C)C(=O)CC[C@@H]12 | -0.773% (inactive) and -1.33% (inactive)
Nc1ccccc1C(=O)O | 0.553% (inactive)
Oc1ccc(Cl)cc1 | 0.582% (inactive)
O=C1c2ccccc2C(=O)c2ccccc21 | 0.92% (inactive)
COP(=S)(OC)SCN1C(=O)c2ccccc2C1=O | -0.635% (inactive)
CC1(C)C(C=C(Cl)Cl)C1C(=O)OC(C#N)c1cccc(Oc2ccccc2)c1 (centres undefined) | -4.65% (inactive)

Target: Nuclear receptor ROR-gamma (Homo sapiens) (UniProt P51449)
Sequence (P51449 whole entry, looked up): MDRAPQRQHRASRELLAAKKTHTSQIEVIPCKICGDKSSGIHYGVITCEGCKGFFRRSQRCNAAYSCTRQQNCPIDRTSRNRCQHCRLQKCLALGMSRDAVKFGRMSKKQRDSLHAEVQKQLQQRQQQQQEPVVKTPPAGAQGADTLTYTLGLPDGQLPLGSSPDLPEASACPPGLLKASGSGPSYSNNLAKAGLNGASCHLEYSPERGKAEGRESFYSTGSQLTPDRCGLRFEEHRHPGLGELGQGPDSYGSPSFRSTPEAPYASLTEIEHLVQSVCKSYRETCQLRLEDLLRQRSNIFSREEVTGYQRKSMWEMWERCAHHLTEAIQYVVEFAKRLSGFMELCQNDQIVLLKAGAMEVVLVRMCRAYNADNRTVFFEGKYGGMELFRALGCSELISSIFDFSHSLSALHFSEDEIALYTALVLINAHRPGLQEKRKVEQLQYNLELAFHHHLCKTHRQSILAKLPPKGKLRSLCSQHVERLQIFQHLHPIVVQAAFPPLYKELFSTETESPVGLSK
Assay: qHTS assay for small molecule antagonists of the retinoid-related orphan receptor gamma (ROR-gamma) signaling pathway (AID 651802); note: nearly all actives have a fitted effect of over 60% in size; note: potency is the fitted concentration of half-maximal effect
Conditions: ROR-gamma antagonist cell reporter assay; series mostly up to 92.2 µM
Procedure, shortened: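 Steps: cells dispensed; compound or DMSO transferred by pin tool; doxycycline added to induce the ROR response element-driven luciferase; plates held 16hr at 37C; ONE-Glo added and luminescence measured.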

Compound | Potency
C[C@]12CCC(=O)C=C1CC[C@@H]1[C@@H]2CC[C@@]2(C)[C@H]1CC[C@]2(C)O | 16.8 µM (active)
C[C@]12CCC(=O)C=C1CC[C@@H]1[C@@H]2CC[C@]2(C)C(=O)CC[C@@H]12 | 33.5 µM (active)
Nc1ccccc1C(=O)O | inactive
Oc1ccc(Cl)cc1 | inactive

Target: Arylsulfatase A (Homo sapiens) (UniProt P15289)
Sequence (P15289 whole entry, looked up): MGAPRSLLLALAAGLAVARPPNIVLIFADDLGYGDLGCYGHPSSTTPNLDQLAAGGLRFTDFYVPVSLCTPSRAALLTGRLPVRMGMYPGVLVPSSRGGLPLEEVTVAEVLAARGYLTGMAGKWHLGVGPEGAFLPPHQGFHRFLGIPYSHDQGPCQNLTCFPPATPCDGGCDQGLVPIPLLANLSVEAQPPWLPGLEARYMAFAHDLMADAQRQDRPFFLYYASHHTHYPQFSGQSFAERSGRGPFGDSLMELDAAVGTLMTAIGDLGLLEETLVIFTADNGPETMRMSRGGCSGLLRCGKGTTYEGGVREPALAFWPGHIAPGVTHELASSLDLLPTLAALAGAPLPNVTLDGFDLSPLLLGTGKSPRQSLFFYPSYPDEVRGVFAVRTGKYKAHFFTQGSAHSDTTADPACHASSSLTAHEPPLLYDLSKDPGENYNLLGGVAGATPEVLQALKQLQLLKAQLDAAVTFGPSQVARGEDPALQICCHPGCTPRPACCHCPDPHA
Assay: qHTS screen for enhancers of Arylsulfatase A (ASA1): LOPAC Validation Assay (AID 720538)
Conditions: ASA enzyme activity, LOPAC qHTS enhancer assay; series mostly up to 57.5 µM
Procedure, shortened: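 First, ASA-I179S fibroblasts from an MLD patient adhered for 6 hrs. Next, compounds were added for 48h. Then pNCS substrate (0.5mM final) with lysis buffer reacted 14h at room temperature before NaOH stop and fluorescence measurement.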

Compound | outcome
O=c1[nH]oc2c1CCNC2 | inactive
Cn1c(=O)c2[nH]cnc2n(C)c1=O | inactive
O=C(O)CCCc1ccc(N(CCCl)CCCl)cc1 | inactive
CCCCC/C=C\C/C=C\C/C=C\C/C=C\CCCC(=O)NCC(=O)O | inactive
CCC1(C)CC(=O)NC1=O (centres undefined) | inactive
CC(C)N(CCC(C(N)=O)(c1ccccc1)c1ccccn1)C(C)C (centres undefined) | inactive; inhibitor; fitted 0.1901 uM
COc1ccc2c(c1OC)C(=O)O[C@H]2[C@@H]1c2cc3c(cc2CCN1C)OCO3 | inactive
CC(NC(C)(C)C)C(=O)c1cccc(Cl)c1 (centres undefined) | inactive
CCC1(c2ccc(N)cc2)CCC(=O)NC1=O (centres undefined) | inactive
CN=C(NC#N)NCCSCc1nc[nH]c1C | inactive; inhibitor; fitted 6.3096 uM
C=C(C)[C@H]1CN[C@H](C(=O)O)[C@H]1CC(=O)O | inactive
NCCCNCCSP(=O)(O)O | inactive

Test system: not listed separately
Assay: qHTS for compounds that reverse cellular toxicity of Amyloid beta (A-beta) peptide in yeast: LOPAC Validation Assay (AID 720559);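 note: plate controls were DMSO for no effect and equimolar ferric chloride plus clioquinol rescue for full effect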
Conditions: yeast expressing A-beta; series mostly up to 46.1 µM
Procedure, shortened: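 Activity is expressed relative to DMSO and an equimolar ferric chloride/clioquinol mix. Compounds were pinned into medium with A-beta-expressing yeast, grown 48 hr at 30 C, then read by absorbance at 600 nm.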

Compound | outcome
O=c1[nH]oc2c1CCNC2 | inactive
CN1C(=O)CCS(=O)(=O)C1c1ccc(Cl)cc1 (centres undefined) | inactive
CC(C)(C)NCC(O)c1ccccc1Cl (centres undefined) | inactive
Cc1ncsc1CCCl | inactive
O=C(O)CCCc1ccc(N(CCCl)CCCl)cc1 | inactive
CCCCC/C=C\C/C=C\C/C=C\C/C=C\CCCC(=O)NCC(=O)O | inactive
CC(C)N(CCC(C(N)=O)(c1ccccc1)c1ccccn1)C(C)C (centres undefined) | inactive
COc1ccc2c(c1OC)C(=O)O[C@H]2[C@@H]1c2cc3c(cc2CCN1C)OCO3 | inactive
CC(NC(C)(C)C)C(=O)c1cccc(Cl)c1 (centres undefined) | inactive
CCC1(c2ccc(N)cc2)CCC(=O)NC1=O (centres undefined) | inactive
O=C(CCCN1CCC2(CC1)C(=O)NCN2c1ccccc1)c1ccc(F)cc1 | inactive
C=C(C)[C@H]1CN[C@H](C(=O)O)[C@H]1CC(=O)O | inactive
